Bioassay records from PubChem.
Pol iota inh: blocks human DNA polymerase iota activity. Potency, µM (highest dose often 115 µM), most hits filed as inhibitors. AID 588590. Pol iota fluorescent replication assay, 10 min. Q9UNA4. hit rate 1% among 390,000
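Fluorescent replication assay read twice, at 0 min and 10 min after adding 50 nM (final) substrate. Enzyme (10 nM) and compounds were first incubated 15 min at room temperature; enzyme-free buffer wells were negative controls.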
Pol eta inh-1: DNA polymerase eta (human) inhibition. hit rate 1.2% among 390,000. recombinant Pol eta, fluorescent DNA replication assay. AID 588591. Q9Y253. Potency, µM (highest dose often 114 µM), usual class: inhibitors
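Pol eta (10 nM) was preincubated with compounds for 15 min at room temperature, after which fluorescent replication substrate (50 nM final) was added to start the reaction. Fluorescence was read kinetically at 0 and 10 min.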
Pol beta inh: blocks human DNA polymerase beta activity; Pol beta primer extension/strand displacement, fluorescence kinetic; AID 485314; Potency, µM (titrated, usually from 114 µM), most hits filed as inhibitors; P06746; hit rate 1.3% among 340,000
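10 nM enzyme + cpd, 15 min RT; start with substrate 50 nM final; read 0 min and after 10 min RT. Corrected, normalized data; 4-parameter Hill curve fit.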
Pol kappa inh-1: DNA polymerase kappa (human) inhibition | Q9UBT6 | purified Pol kappa, fluorescent DNA synthesis assay, 10 min | Potency, µM (series often up to 107 µM), usual class: inhibitors | hit rate 0.53% among 400,000 | AID 588579
Target sequence (Q9UBT6 whole entry, looked up): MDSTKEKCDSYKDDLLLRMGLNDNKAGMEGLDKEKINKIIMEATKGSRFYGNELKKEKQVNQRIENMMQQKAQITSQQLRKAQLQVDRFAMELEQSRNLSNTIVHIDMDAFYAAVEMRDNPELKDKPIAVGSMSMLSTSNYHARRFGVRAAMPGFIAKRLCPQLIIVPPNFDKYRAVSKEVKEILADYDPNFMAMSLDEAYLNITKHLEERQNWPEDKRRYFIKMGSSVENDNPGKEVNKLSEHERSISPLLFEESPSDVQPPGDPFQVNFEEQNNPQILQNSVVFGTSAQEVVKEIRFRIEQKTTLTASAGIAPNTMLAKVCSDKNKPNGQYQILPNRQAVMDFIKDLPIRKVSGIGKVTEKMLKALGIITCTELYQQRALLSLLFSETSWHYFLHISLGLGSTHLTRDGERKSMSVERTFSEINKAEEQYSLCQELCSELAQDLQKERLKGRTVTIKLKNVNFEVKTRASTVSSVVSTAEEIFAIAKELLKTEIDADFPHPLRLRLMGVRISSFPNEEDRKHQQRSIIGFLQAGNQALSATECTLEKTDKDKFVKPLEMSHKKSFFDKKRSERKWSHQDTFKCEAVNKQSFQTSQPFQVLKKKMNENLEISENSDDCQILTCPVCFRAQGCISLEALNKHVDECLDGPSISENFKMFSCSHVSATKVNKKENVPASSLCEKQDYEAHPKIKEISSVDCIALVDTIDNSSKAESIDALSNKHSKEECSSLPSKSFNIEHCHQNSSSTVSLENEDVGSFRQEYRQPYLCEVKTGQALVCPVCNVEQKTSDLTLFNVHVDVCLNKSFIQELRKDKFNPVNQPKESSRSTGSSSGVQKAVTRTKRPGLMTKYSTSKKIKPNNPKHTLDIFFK
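Here, compound and 10 nM enzyme are combined for 15 min at room temperature; adding 50 nM substrate (final) starts DNA synthesis, tracked by fluorescence at 0 and 10 min against buffer-only wells.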
L3MBTL1 inh: blocks human L3MBTL1. Q9Y468. AlphaScreen L3MBTL1–H3K9me1 peptide binding. Potency, µM (top dose mostly 57.1 µM), hits mostly inhibitors. hit rate 0.66% among 230,000. AID 485360; also: nearly all actives have a fitted effect of over 60% in size
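AlphaScreen proximity signal between nickel-chelate acceptor and streptavidin donor beads (final 10 ug/mL) reports binding of 50 nM L3MBTL1 to 75 nM biotin-H3 K9me1 peptide; complex incubated with compounds 30 min at room temperature; cefsulodin titration as control.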
BAZ2B inh: inhibits human BAZ2B bromodomain, hit validation; shares compounds with Pol kappa inh-1; AlphaScreen BAZ2B / biotin-H3K14Ac peptide displacement; Potency, µM, usual class: inhibitors; hit rate 100% among 25; calls by dose curve
AlphaScreen ctr: interferes with AlphaScreen signal in BAZ2B counterscreen; shares compounds with Pol kappa inh-1; AlphaScreen biotin-His6 peptide bead counterscreen, signal decrease; 25 tested, under 10 active; Potency, µM (series often up to 57.1 µM), actives largely listed as inhibitors;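 active = clear concentration-dependent signal drop in the bead assay lacking the target, so a primary-screen artifact; inconclusive = weak, partial or single-dose response; inactive = no response, so a real primary hit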
TbPGK inh: validation of Trypanosoma brucei phosphoglycerate kinase inhibitors | TbPGK coupled GAPDH assay, Kinase-Glo luminescence | shares compounds with Pol kappa inh-1 | hit rate 79% among 500 | AID 686980 | Potency, µM (highest dose often 57.5 µM), usual class: inhibitors; also: nearly all actives have a fitted effect of over 65% in size
POLI cherry-pick: Inhibitors of human DNA polymerase iota, confirmation | shares compounds with Pol kappa inh-1 | Pol iota primer extension, TAMRA/BHQ fluorescence | Potency, µM, hits mostly inhibitors | hit rate 77% among 1,500 | AID 720496
Pol kappa inh-2: Pol kappa (human) inhibition, cherry-pick confirmation. hit rate 76% among 920. purified Pol-kappa, fluorescent strand-displacement substrate. Potency, µM, actives largely listed as inhibitors. shares compounds with Pol eta inh-1
Pol eta inh-2: confirmation of human DNA polymerase eta inhibitors | shares compounds with Pol eta inh-1 | Pol eta primer extension, TAMRA/BHQ fluorescence, 10 min | Potency, µM, most hits filed as inhibitors | hit rate 64% among 2,600 | AID 720502
Hits are given with their value; - = inactive; ? = inconclusive; . = not tested or not shown; [ ] = remark or other dose. Compounds with a hit are over-represented: about 2.4% of the library has one in this group of screens. Unless noted, calls follow the shape of the dose curve; as a rule, active = well fitted curve in the direction sought with a large enough effect; inconclusive = small, poorly fitted or top-dose-only effect, or another doubt; inactive = no such curve, though single readings can be large; an effect the other way counts as inactive or inconclusive.

SMILES | Pol iota inh | Pol eta inh-1 | Pol beta inh | Pol kappa inh-1 | L3MBTL1 inh | Pol eta inh-2 | others
CC[C@@H]1/C=C/C=C/C[C@H](C)[C@@H](O)[C@](C)(O)C(=O)[C@H](C)[C@@H](O)[C@H](C)C(=O)[C@H](C)[C@@H](O)[C@H](C)/C=C/C(=O)O[C@H]2[C@@H](C)[C@@H](CC1)O[C@@]1(CC[C@@H](C)[C@@H](C[C@H](C)O)O1)[C@@H]2C | . | . | . | -[19.4 µM] | . | .
O=C1NC(=O)N(Cc2ccccc2)C(=O)/C1=C/c1cnn(-c2ccccc2)c1 | . | . | - | . | . | .
O=C(c1cccc2ccccc12)C1CCCN(C2CCC2)C1 (configuration not stated) | ? | ? | - | ? | - | ?
COc1ccccc1N1C(=O)NC(=O)/C(=C/c2ccc([N+](=O)[O-])s2)C1=O | ? | 17.8µM | ? | 39.8µM | . | 37.9
COC(=O)C1=Nc2ccccc2/C1=C\c1c(O)n(-c2ccc(OC)cc2)c(=O)[nH]c1=O | ? | ? | ? | - | - | .
O=C1C=Cc2ccccc2C1=O | . | . | ? | . | - | .
COc1ccc(N2C(=O)NC(=O)/C(=C\c3ccc([N+](=O)[O-])s3)C2=O)cc1 | ? | 17.8µM | ? | 50.1µM | 22.4µM | 26.9
NC(=O)Cn1cc(C=C2C(=O)NC(=O)NC2=O)c2ccccc21 | ? | - | - | - | . | .
O=C(O)Cc1ccc(-n2cccc2)cc1 | 12.6µM | 3.55µM | 4.47µM | 44.7µM | . | 7.57 | BAZ2B inh=25.1;AlphaScreen ctr=?;POLI cherry-pick=11.9
CCn1nc(/C=C/c2ccccc2)nc2c(=O)n(C)c(=O)nc1-2 | - | 0.794µM | - | - | - | 0.757 | TbPGK inh=0.517µM;POLI cherry-pick=0.752
O=C1N=NC2=C1c1c3ccccc3c(O)n1CC2 | ? | - | - | - | - | .
O=c1nc(/C=C/c2ccc(Cl)cc2Cl)cc(C(F)(F)F)[nH]1 | ? | 31.6µM | - | - | - | ?
COc1ccccc1N1C(=O)NC(=O)/C(=C/c2ccc3c4c(cccc24)CC3)C1=O | - | ? | - | - | ? | .
Cc1ccc(NS(=O)(=O)c2ccc(Cl)c(N=Nc3c(O)[nH]c(=O)[nH]c3=O)c2)cc1Cl | ? | 22.4µM | . | - | - | . | Pol kappa inh-2=59.7
OCC(Br)(Br)Br | . | . | . | - | . | .
NCCc1cc(O)c(O)cc1O | 1.41µM | 56.2µM | . | 0.708µM | . | 67.5
COc1ccc(CCN)cc1O | - | - | - | - | . | .
Cc1ccc(-c2nc(S(=O)(=O)c3ccc(C)cc3)c(SCC(=O)Nc3ccc(F)cc3)o2)cc1 | - | - | ? | - | . | .
Cc1ccc(/C=C2\C(=O)NC(=S)N(c3ccc(F)cc3)C2=O)o1 | ? | 12.6µM | 15.8µM | 25.1µM | 15.8µM | 30.1 | Pol kappa inh-2=16.8
COc1ccc(N2C(=O)/C(=C/C=C/c3ccccc3[N+](=O)[O-])C(=O)NC2=S)cc1 | 15.8µM | 22.4µM | 20µM | ? | . | ?
c1ccc(N2CCCC3(CCNCC3)C2)nc1 | . | . | . | - | . | .
CCN1C(=O)C(=C/C=C/c2ccco2)C(=O)N(CC)C1=S | ? | 3.55µM | 14.1µM | ? | 12.6µM | 7.57 | TbPGK inh=29.1µM;POLI cherry-pick=16.8;Pol kappa inh-2=7.52
CN(C)[C@@H]1C(=O)C(C(N)=O)=C(O)[C@@]2(O)C(=O)C3=C(O)c4c(O)ccc(Cl)c4[C@@](C)(O)[C@H]3C[C@@H]12 | - | - | - | - | . | .
O=c1[nH]c(O)c(C=Nc2ccc(Cl)cc2Cl)c(=O)[nH]1 | - | - | ? | - | . | .
